From PubChem BioAssay
Compounds with a hit are over-represented: about 3.4% of the library has one in this group of screens.
MITF primary: human MITF inhibition, primary screen | AlphaScreen MITF homodimerization, bead proximity signal | inhibition, % at 2.6 µM | 0.91% of 650,000 active | AID 1259374; in the data active = inhibition above about 50%;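 also: 0% = vehicle wells with protein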
Target sequence (O75030 whole entry, looked up): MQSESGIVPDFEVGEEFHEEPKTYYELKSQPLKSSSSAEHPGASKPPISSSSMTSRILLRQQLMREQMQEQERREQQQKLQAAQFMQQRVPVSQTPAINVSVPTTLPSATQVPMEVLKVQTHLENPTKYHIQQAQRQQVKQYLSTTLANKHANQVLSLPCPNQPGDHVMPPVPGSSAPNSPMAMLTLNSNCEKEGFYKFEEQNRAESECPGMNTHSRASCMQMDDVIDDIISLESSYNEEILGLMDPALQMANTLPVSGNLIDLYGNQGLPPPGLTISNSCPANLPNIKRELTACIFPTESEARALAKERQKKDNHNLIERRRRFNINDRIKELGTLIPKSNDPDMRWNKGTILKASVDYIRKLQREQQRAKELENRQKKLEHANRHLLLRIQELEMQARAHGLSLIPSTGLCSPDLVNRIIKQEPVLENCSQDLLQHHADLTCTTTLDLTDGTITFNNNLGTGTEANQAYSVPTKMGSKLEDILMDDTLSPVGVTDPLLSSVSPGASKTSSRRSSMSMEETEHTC
TEAD-YAP inh: TEAD-YAP interaction inhibition | HEK-TIYL cells, TEAD-Gal4/YAP UAS-luciferase luminescence | inhibition, % at 9.12 µM | 1.4% of 640,000 active; in the data active = inhibition above about 32%;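 also: 0% = median of test compound wells and 100% = reference inhibitor wells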
FBW7 activator: activators of human E3 ligase FBW7. Q969H0. AlphaScreen FBW7–phospho-cyclin E peptide binding, activator screen. normalized activity (activation), % at 26.1 µM. 0.13% of 650,000 active; in the data active = normalized activity above about 1.9%;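 also: purified mutant Fbw7 with reduced substrate affinity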
GPR151 activ: activators of human GPR151 | Q8TDV0 | PathHunter beta-arrestin GPR151 cells, luminescence | activation, % at 11.2 µM | 1% of 650,000 active | AID 1508602; in the data active = activation above about 4.9%;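 also: 0% = median of compound wells and 100% = cells with positive control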
* marks the source's active call; other numbers are inactive results.

SMILES	MITF primary	TEAD-YAP inh	FBW7 activator	GPR151 activ
C/C(=N\NC(=O)c1n[nH]c2c1CCC2)C1CC1	8	52*	0	1
Cc1nc(NC(=O)COc2ccc(Cl)cc2Cl)sc1C	7	74*	0	-7
Cc1ccc(-n2nc3cc(C)c(N)cc3n2)cc1	-11	37*	0	-1
Oc1ccc(CCNc2ccnc(Nc3cnccn3)n2)cc1	12	4	0	0
O=C(Nc1cccc(C(F)(F)F)c1)c1cc([N+](=O)[O-])ccc1Cl	22	52*	1	3
O=C(NCc1ccccc1)c1ccnc(-c2cccs2)c1	31	-5	0	-1
CCOC(=O)c1c(N)sc(C(=O)Nc2cccc(OC)c2)c1C	18	52*	0	-8
CCOC(=O)C1=C(N)n2c(s/c(=C\c3ccc(OC)c(OC)c3)c2=O)=C(C#N)C1c1ccc(OC)c(OC)c1 (stereo not drawn)	9	59*	1	-2
O=c1[nH]c2ccccc2c(O)c1O	8	38*	0	-1
O=C(N/N=C\c1cccc(Cl)c1)c1n[nH]c2c1CCCC2	16	25	0	1
CCOC(=O)c1[nH]c(C)c(CN(C2CCCCC2)S(C)(=O)=O)c1C	5	52*	0	0
CC(=O)c1ccc(-c2ccc(C=C3C(=O)N(C)C(=S)N(C)C3=O)o2)cc1	-5	-14	0	-1
COc1ccc(-c2ccc(NCCCN(C)C)nc2)cc1	-12	4	0	0
COc1ccc(C(=O)NCCc2nnc3n2CCN(Cc2cccc(C)c2)CC3)cc1	-12	12	0	1
OCCC1CCCCN1c1ccnc2c(-c3cccc(F)c3)cnn12 (stereo not drawn)	-18	93*	0	0
CC(C)(C)C1CCc2c(sc(NC(=O)c3ccco3)c2C(=O)O)C1 (stereo not drawn)	2	90*	0	-1
OCc1ccc(-c2cnc3ccc(NC4CCC(O)CC4)nn23)cc1 (stereo not drawn)	9	51*	0	2
CCCN1C(=O)C(=O)c2cc(Br)ccc21	-13	63*	0	0
COc1ccccc1N1CCN(Cc2cc(Cl)c3cccnc3c2O)CC1	42	32*	-1	-3
COc1ccc2nc(C)cc(Nc3ccc(Oc4ccc(Cl)cc4)c(Cl)c3)c2c1	0	44*	0	0
O=[N+]([O-])c1ccc(/C=C/c2ccc(O)cc2)cc1	4	49*	0	-11
CCN=C1SC(CC(=O)Nc2cccc(OC)c2)C(=O)N1CC (stereo not drawn)	24	-2	1	-1
Cc1cc(OCc2nnc(SCC(=O)N3CCC(C)CC3)o2)ccc1Cl	6	0	0	0
Cc1ccc(NC(=O)CSc2nc3ccccc3c(=O)n2NC(=O)c2ccc(F)cc2)cc1	7	41*	1	-4
CC(C)c1ccc(NC(=O)COc2ccc(C(C)C)cc2)cc1	0	8	0	2
SMILES	MITF primary	TEAD-YAP inh	FBW7 activator	GPR151 activ
Cn1ncc(Cl)c1C(=O)Nc1ccc2nc(NC(=O)C3CCCCC3)sc2c1	11	57*	0	0
COCc1[nH]nc2c1C(c1ccc(OCCN3CCOCC3)c(OC)c1)C(C#N)=C(N)O2 (stereo not drawn)	-3	24	0	0
Cn1c(=O)c2c(nc(CN3CCN(c4ccccc4F)CC3)n2C/C=C/c2ccccc2)n(C)c1=O	5	3	0	0
COc1ccc(CC(=O)Nc2cccc(-c3nnc(-c4ccccc4)o3)c2)cc1OC	23	53*	0	5
O=C(Nc1cccc(Cl)c1)c1ccc(F)c(S(=O)(=O)NCCc2ccccc2)c1	13	7	0	-2
CCOc1cc(CN2CCC3(CC2)CC3C(=O)NCCc2ccccc2)ccc1OC (stereo not drawn)	-22	0	0	-1
COc1ccc(CCNC(=O)c2cc3c(=O)n4cccc(C)c4nc3n2C)cc1OC	7	3	0	0
Cc1oc(-c2ccc(Cl)cc2)nc1CS(=O)CC(=O)NC1CCCCCC1 (stereo not drawn)	8	-12	0	0
COc1ccc(CCNc2cc(N3CCN(C)CC3)ccc2[N+](=O)[O-])cc1OC	-1	48*	0	1
CC1(C)C(=O)Nc2ccccc2N1C(=O)CCl	-8	48*	0	0
NNC(=O)c1[nH]c2ccccc2c1Cl	2	47*	0	-1
CCOc1ccc(N(CCC#N)C(=O)CCl)cc1	-8	46*	0	1
CC(=O)c1ccccc1-c1ccc2c(c1)CC(CNC(=O)c1ccc3c(c1)OCCO3)O2 (stereo not drawn)	-21	37*	0	1
NC(=O)c1c(NC(=S)NC(=O)c2ccco2)sc2c1CCCC2	8	-22	0	-2
COc1cc(NC(=O)c2cccc(-c3ccc(C(N)=O)cc3)n2)cc(OC)c1OC	-9	35*	0	-1
O=C1C(c2ccc(Cl)cc2)N(C2CCCCC2)C(=O)CN1C1CCCC1 (stereo not drawn)	-2	-3	0	-1
O=C(COc1coc(CN2CCN(c3cccc(Cl)c3)CC2)cc1=O)c1ccccc1	8	0	0	-1
Oc1ccc(CCNc2nc(NC3CCC(O)CC3)nc3c2ncn3-c2ccsc2)cc1 (stereo not drawn)	-4	48*	0	-2
Cc1ccccc1OCC(=O)Nc1nnc(-c2ccn(C(C)C)n2)o1	-4	5	-1	1
Cn1c(/C=N/Nc2nc3ccccc3[nH]2)nc2ccccc21	-24	40*	0	-1
O=C(NCCc1ccccc1F)C(=O)NCc1ccccc1	14	3	0	1
COc1ccc(C(=O)NCC(=O)N/N=C/c2cc(O)ccc2[N+](=O)[O-])cc1OC	4	5	0	0
Cc1nc2nc(-c3cccs3)cn2nc1C	6	-23	0	-5
COc1ccc(S(=O)(=O)Oc2ccc(C=O)cc2OC)cc1	7	47*	0	-1
COc1ccc(NC(=O)Nc2nnc(SCc3ccc(F)cc3)s2)cc1	4	-9	0	1
SMILES	MITF primary	TEAD-YAP inh	FBW7 activator	GPR151 activ
CCN1/C(=C/c2ccc3ccccc3[n+]2CC)Sc2cc(OC)c(OC)cc21	42	91*	-1	-1
COc1ccccc1N1CCN(c2ncc(C(=O)NCc3cccnc3)c3ccccc23)CC1	-11	37*	0	0
COc1ccc(C)cc1Nc1cnn(C23CC4CC(CC(C4)C2)C3)c(=O)c1Cl	4	10	0	2
Oc1cccc(-c2cnn3c(NCC4CC4)ccnc23)c1	-7	98*	0	-1
CC1CCc2c(sc(NC(=O)c3ccc(C(=O)C(=O)c4ccccc4)cc3)c2C#N)C1 (stereo not drawn)	5	1	0	0
COCc1ccc(CN2CCCC(CNC(=O)c3ccc(-c4ccccc4)cc3)C2)o1 (stereo not drawn)	-2	2	0	-1
